The values below come from PubChem BioAssay (NCI).

Holding throughout (assay): NCI-60 one-dose screen, 48 h (100 = growth as untreated, 0 = no growth, -100 = all killed)
Holding throughout (conditions): 10 µM

In assay [1] the test system is HCT-15 colon.
Assay [2] has as its system HT29 colon.
Assay [3] has as its system SNB-75 CNS.
For assay [4], the system named is SNB-19 CNS.
For assay [5], the system named is U251 CNS.
Assay [6] has as its system SK-MEL-5 melanoma.
For assay [7], the system named is UACC-62 melanoma.
Assay [8] concerns LOX IMVI melanoma.
The subject of assay [9] is SK-MEL-28 melanoma.
The test system of assay [10] is PC-3 prostate.

About 83,000 compounds went through this panel and 20% of them were active in at least one assay; those are over-represented in the sample as a whole.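 In brief: 96-well plates, 48 h treatment, single concentration, percent growth endpoint.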 Unmarked numbers belong to inactive results. The source made the active and inactive calls. Rule for the calls: active = growth percent below 10; inactive = the rest.

With `CC(=O)C1N=NCC1c1ccccc1` (stereo unspecified), the growth in [1] is 96.9%; in assay [2] it was 105%; in assay [3] it was 92.1%; in assay [4] it was 99.9%; in assay [5] it was 110%; in assay [6], 98.4%. In addition, the growth in assay [7] was 83.8%; in assay [8] it was 103%; in assay [9] it was 112%.

With `CN1CCc2c(sc3nc4n(-c5ccc(Cl)cc5)c(=O)[nH]n4c(=O)c23)C1`, the growth in [1] is 103%; in [2], 86.4%; in assay [3], 95.2%; in assay [4], 109%; in assay [5] it was 98.7%; in assay [6], 110%. Moreover, the growth was 111% in assay [7], 92.5% in [8] and 111% in [9].

For `CN(C)CCN(Cc1ccccc1)c1ccc2ccccc2n1`, the growth in [1] was 98%; in assay [2], 89.7%; in assay [3] it was 82%; in assay [4] it was 95.6%; in assay [5], 94.2%; in assay [6], 91.7%. For the same compound, the results for the growth in assay [7], in assay [8] and in assay [9] were 92.9%, 88.8% and 101%, respectively.

Turning to `Cc1ccc(C)c(COc2cc(NC(=O)c3ccc4c(c3)OCO4)ccc2N(C)S(C)(=O)=O)c1`, the growth in assay [1] is 11.2%; in assay [2], 5.29% (active); in [3], 4.74% (active); in assay [4], 18.3%; in assay [5] it was 12.9%; in [6] it was -42.5% (active). The growth in [7] is 15.8%; in assay [8], 36%; in [9], 64.6%.

Take `COC(=O)c1cc2oc(/C=C3/SC(=S)N(N)C3=O)cc2n1Cc1ccccc1`: the growth in assay [1] was 47%; in assay [2], 63%; in assay [3], 29.3%; in [4] it was 84.5%; in [5] it was 45.3%; in assay [6] it was 45.4%. The values for the growth in assay [7], in assay [8] and in [9] were 50.6%, 34.6% and -71.4% (active), respectively.

In the case of `COc1ccc([C@H]2[C@H](C(=O)Nc3cccnc3)c3ccccc3C(=O)N2c2ccccc2)cc1`, the growth was 78.1% in assay [1]; 81.3% in [2]; 98.9% in [3]; 88.4% in [4]; 74.8% in assay [5]; 79.4% in assay [6]. In addition, the results for the growth in [7], in assay [8] and in assay [9] were 92.3%, 92.5% and 102%, respectively.

In the case of `O=c1[nH]c(=O)n(C2C[C@H](O)[C@@H](CO)O2)cc1C(F)(F)F` (stereo partly specified), the growth was 107% in assay [1]; 103% in [2]; 94.3% in [3]; 119% in [4]; 102% in assay [5]; 106% in assay [6]. Besides, the growth was 108% in assay [7], 103% in [8] and 120% in assay [9].

`O=C1c2ccccc2-c2c1c1cccnc1c(=O)n2C[C@H](O)CO`: the growth in assay [1] is 62.8%; in assay [2] it was 57.7%; in assay [3] it was 63.9%; in [4] it was 59.2%; in [5], 46.8%; in [6], 50.9%. The figures for the growth in [7], in [8] and in assay [9] were 51%, 36.3% and 87.9%, respectively.

Consider `CC(=O)O[C@@]12CO[C@@H]1C[C@H](O)[C@@]1(C)C(=O)[C@H](O)C3=C(C)[C@@H](OC(=O)[C@H](O)[C@@H](NC(=O)OC(C)(C)C)c4ccccc4)C[C@@](O)([C@@H](OC(=O)c4ccccc4)C12)C3(C)C` (stereo partly specified), for which the growth in assay [1] was 16.5%; in assay [2], 6.02% (active); in [3], -2.3% (active); in [4], 37.8%; in assay [5], 24.2%; in [6] it was 28.6%. Further, the growth is 52.5% in [7], 44.6% in [8] and 77.9% in assay [9].

Take `COc1cc(-c2nn(-c3ccc(NC(=O)NCCCNC(=O)c4ccccc4)cc3)cc2-c2ccncc2)ccc1Cl`: the growth was 20.3% in assay [1]; 3.51% (active) in assay [2]; 25% in assay [3]; 55.8% in assay [4]; 14.9% in assay [5]; -43.5% (active) in assay [6]. Moreover, the growth in assay [7] is 51.7%; in assay [8], 15.1%; in [9], 52.1%.

On to `N#Cc1cnn(C(=O)c2nn(-c3ccc(Cl)cc3)cc2O)c1N`, for which the growth in [1] is 18.1%; in [2], 29.1%; in assay [3], 32.4%; in assay [4], 32.5%; in assay [5], 22%; in assay [6] it was 14.8%. Moreover, the growth in assay [7] is 5.76% (active); in assay [8], 8.92% (active); in assay [9], 56.1%.

As to `CC[C@@H](C(=O)[C@@H](C)[C@@H](O)[C@H](C)[C@@H]1O[C@@H]([C@@H](CC)C(=O)O)CC[C@@H]1C)C1O[C@]2(C=CC(=O)[C@]3(CC[C@@](C)([C@H]4CC[C@](O)(CC)[C@H](C)O4)O3)O2)[C@H](C)C[C@@H]1C` (stereo partly specified), the growth in [1] was 23.8%; in assay [2] it was 30.5%; in assay [3], 19.2%; in [4] it was 11.6%; in [10] it was 27.4%; in assay [6], -91.7% (active). Further, the growth in assay [7] is -32.5% (active); in assay [8], 35.4%; in assay [9], -81.2% (active).

Regarding `c1ccc(CCCCc2ccc3ccccc3n2)cc1`, the growth in assay [1] was 90.1%; in assay [2], 87.1%; in [3] it was 93.6%; in assay [4] it was 105%; in assay [10], 77.1%; in [6], 109%. The growth in assay [7] is 102%; in assay [8], 96.1%; in assay [9], 104%.

For the compound `O=C(CCCCNC(=O)c1nc(-c2ccccc2)n(-c2ccccc2)n1)NO`, the growth in [1] was 91.3%; in assay [2], 73.6%; in assay [3], 70.8%; in assay [4] it was 86%; in [5], 65.9%; in assay [6] it was 62.2%. Further, the growth in assay [7] is 37.5%; in assay [8], 96.9%; in assay [9] it was 75.2%.
